This is a sample that favours compounds with a hit; in the whole collection about 3.2% have one here.
Tau fibril ThT: blocks human tau fibril formation measured by thioflavin T | 270,000 tested, 2.1% active | Potency, µM (series often up to 57.4 µM), hits mostly inhibitors | P10636 | recombinant tau K18 P301L, heparin-induced fibrillization, ThT fluorescence; also: nearly all actives have a fitted effect of over 55% in size
Target sequence (P10636 561-689 P618L limits assumed): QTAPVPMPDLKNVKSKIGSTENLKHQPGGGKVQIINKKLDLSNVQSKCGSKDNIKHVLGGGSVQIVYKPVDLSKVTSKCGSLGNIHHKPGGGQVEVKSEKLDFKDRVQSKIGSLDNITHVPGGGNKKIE
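Heparin-induced fibrillization of the P301L-mutant K18 repeat-domain fragment of human tau was followed by ThT binding in quantitative high-throughput format.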
TexasRed fluor: alters Texas Red total fluorescence, flagging assay interference. 280,000 tested, 0.29% active. Potency, µM (titrated, usually from 106 µM). TRb/SRC2 Texas Red total fluorescence interference; active = well fitted curve in either direction with a large enough effect; inconclusive = small, poorly fitted or top-dose-only effect
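Flags fluorescent or light-absorbing compounds by total fluorescence, S + 2P, at 555 nm excitation and 632 nm emission. Mixture: 20 nM Texas Red SRC2 peptide, 0.6 uM human TRb LBD, 1 uM T3, 5% DMSO; compound exposure 5 h at ambient temperature.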
RGS12 GoLoco inh: blocks human Gai1 binding to RGS12 GoLoco peptide, red readout; P63096; Gai1:RGS12 GoLoco peptide FP, rhodamine, 10 min; Potency, µM (highest dose often 61.6 µM), actives largely listed as inhibitors; 230,000 tested, 0.44% active; AID 880; active = well fitted inhibition curve with a large enough effect, not every such curve was filed as active; inactive = no such curve, though single readings can be large or run the other way; also: nearly all actives have a fitted effect of over 30% in size
TRb-SRC2 inh: TRbeta-SRC2 interaction inhibition; 280,000 tested, 0.065% active; TRbeta-SRC2 peptide binding, fluorescence polarization; receptor liganded with 1 µM T3; P10828; Potency, µM (doses to about 106 µM), hits mostly inhibitors; also: nearly all actives have a fitted effect of over 50% in size
Target sequence (P10828 whole entry, looked up): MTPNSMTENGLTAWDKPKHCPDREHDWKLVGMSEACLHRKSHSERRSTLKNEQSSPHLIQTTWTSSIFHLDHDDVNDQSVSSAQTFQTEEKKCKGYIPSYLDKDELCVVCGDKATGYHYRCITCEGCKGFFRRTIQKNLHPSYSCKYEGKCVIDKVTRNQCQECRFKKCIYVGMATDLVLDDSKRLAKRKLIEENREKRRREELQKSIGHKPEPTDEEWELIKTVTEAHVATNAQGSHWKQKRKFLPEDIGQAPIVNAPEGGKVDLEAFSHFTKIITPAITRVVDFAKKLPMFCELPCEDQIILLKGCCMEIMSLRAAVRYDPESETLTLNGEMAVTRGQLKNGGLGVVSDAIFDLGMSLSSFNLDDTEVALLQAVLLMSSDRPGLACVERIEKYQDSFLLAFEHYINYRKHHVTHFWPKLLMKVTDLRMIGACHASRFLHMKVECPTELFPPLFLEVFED
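Fluorescence polarization of 20 nM Texas Red SRC2 peptide with 0.6 uM human TRb ligand-binding domain, in Tris buffer with 1uM T3 and 5% DMSO. Incubated 5 hr ambient; normalized to unbound and bound controls.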
Tau FP inhib: blocks human tau fibril formation measured by polarization; K18 P301L tau heparin fibrillization, Alexa594 FP, 6 h; Potency, µM (top dose mostly 57.7 µM), actives largely listed as inhibitors; 280,000 tested, 0.39% active; also: nearly all actives have a fitted effect of over 55% in size
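Recombinant K18 P301L […], labeled with Alexa 594 at 0.24 uM over 15 uM unlabeled; heparin inducer 20 uM final; 37 C, 6 hr; FP endpoint.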
Tau fluor counter: counter-screen for tau fibril formation inhibitors. tau K18 P301L Alexa594 fluorescence, heparin fibrillization. Potency, µM (highest dose often 57.7 µM). 280,000 tested, 0.93% active; also: nearly all actives have a fitted effect of over 55% in size
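Human tau K18 P301L (15 uM unlabeled, 0.24 uM Alexa 594-labeled) in 100 mM sodium acetate pH 7 with 20 uM heparin, 6 hr at 37 C. ThT 30 uM added, 1 hr ambient; Alexa 594 FP and total fluorescence read at 555/632 nm.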
Hits are given with their value; [ ] = dose if it differs, or a comment. Unless noted, calls follow the shape of the dose curve; as a rule, active = well fitted curve in the direction sought with a large enough effect; inconclusive = small, poorly fitted or top-dose-only effect, or another doubt; inactive = no such curve, though single readings can be large; an effect the other way counts as inactive or inconclusive.

For COc1cc([C@@H]2c3cc4c(cc3[C@@H](OC3OC5COC(C)OC5C(O)C3O)[C@H]3COC(=O)[C@H]23)OCO4)cc(OC)c1O (stereo partly specified) the results were Tau fibril ThT inactive, TexasRed fluor inactive, RGS12 GoLoco inh inactive, TRb-SRC2 inh inactive, Tau FP inhib inactive and Tau fluor counter inactive.
Screening CC1=C[N+](=O)c2ccccc2[N+]1=O returned RGS12 GoLoco inh inactive[14.2 µM].
`O=C(O)[C@@H]1CN[C@@H](C(=O)O)C1` gave Tau fibril ThT inactive, TexasRed fluor inactive, RGS12 GoLoco inh inactive, TRb-SRC2 inh inactive, Tau FP inhib inactive and Tau fluor counter inactive.
For Cc1n[nH]c(=O)nc1Nc1ccc(O)cc1 the results were Tau fibril ThT inactive, TexasRed fluor inactive, RGS12 GoLoco inh inactive, TRb-SRC2 inh inactive, Tau FP inhib inactive and Tau fluor counter inactive.
Screening CCOc1ccc(N=C/C=C/c2ccccc2)c(O)c1 returned Tau fibril ThT 4.47µM, TexasRed fluor inactive, RGS12 GoLoco inh inactive, TRb-SRC2 inh inactive, Tau FP inhib inconclusive and Tau fluor counter inconclusive.
Screening COc1cc(C2c3sc(=O)[nH]c3SC3C(=O)N(c4ccc(Br)cc4)C(=O)C32)ccc1O (stereo unspecified) returned Tau fibril ThT inconclusive, TexasRed fluor inactive, RGS12 GoLoco inh inactive, TRb-SRC2 inh inactive, Tau FP inhib inactive and Tau fluor counter inconclusive.
For CCC(C)C(=O)Nc1nc(C)c(-c2csc(Nc3cc(Cl)ccc3OC)n2)s1 (stereo unspecified) the results were Tau fibril ThT inconclusive, TexasRed fluor inactive, RGS12 GoLoco inh inactive, TRb-SRC2 inh inactive, Tau FP inhib inactive and Tau fluor counter 13µM[quencher].
Screening O=C1CCCC=C1[C@@H](O)C1CCCCC1 returned Tau fibril ThT inactive[11.5 µM], TexasRed fluor inactive[11.2 µM], TRb-SRC2 inh inactive[11.2 µM], Tau FP inhib inactive[11.6 µM] and Tau fluor counter inactive[11.6 µM].
`CC(C)(C)c1ccc(OCc2ccc(C(=O)N/N=C/c3ccc(O)c(O)c3)cc2)cc1` gave Tau fibril ThT inconclusive, TexasRed fluor inactive, RGS12 GoLoco inh inactive, TRb-SRC2 inh inactive, Tau FP inhib inactive and Tau fluor counter 16µM[quencher].
COc1cc(OC)cc(-c2nnc3n2N=C(c2ccc(OC)c(OC)c2)CS3)c1 was read as TexasRed fluor inactive and TRb-SRC2 inh inactive.
For CCc1cc2c(nc1CC)CCN(CC/C(C)=N/OC[C@@H](O)[C@@H]1O[C@@H]3OC(C)(C)O[C@@H]3[C@H]1O)C2 the results were Tau fibril ThT inactive[11.5 µM], TexasRed fluor inactive[11.2 µM], TRb-SRC2 inh inactive[11.2 µM], Tau FP inhib inactive[11.6 µM] and Tau fluor counter inactive[11.6 µM].
Screening CC1=NN(c2ccccc2)C(=O)/C1=C/N(C)C returned Tau fibril ThT inactive, TexasRed fluor inactive, RGS12 GoLoco inh inactive, TRb-SRC2 inh inactive, Tau FP inhib inactive and Tau fluor counter inactive.
`CC1=C(/C=C/C(C)=C/C=C/C(C)=C\CO)C(C)(C)CCC1` gave Tau fibril ThT inconclusive, TexasRed fluor inactive, RGS12 GoLoco inh inactive, TRb-SRC2 inh inactive, Tau FP inhib inactive and Tau fluor counter inactive.
OC(CNCCC1C=Nc2ccccc21)Cn1c2ccc(Cl)cc2c2cc(Cl)ccc21 (stereo unspecified) was read as Tau fibril ThT inconclusive, TexasRed fluor inactive, RGS12 GoLoco inh inactive, TRb-SRC2 inh inactive, Tau FP inhib inconclusive and Tau fluor counter 3.2µM[quencher].
Cc1cccc2c(N=Nc3ccc(S(=O)(=O)Nc4cccc(Cl)c4)cc3[N+](=O)[O-])c(O)[nH]c12 was read as Tau fibril ThT inconclusive, TexasRed fluor inactive, RGS12 GoLoco inh inactive, TRb-SRC2 inh inactive, Tau FP inhib inactive and Tau fluor counter 5.6µM[quencher].
For C=CC[n+]1c(-c2ccc(Cl)cc2Cl)csc1Nc1ccc(NC(C)=O)cc1 the results were Tau fibril ThT inconclusive, TexasRed fluor inactive, RGS12 GoLoco inh inactive, TRb-SRC2 inh inactive, Tau FP inhib inconclusive and Tau fluor counter 25µM[quencher].
For CCC(=O)[C@@H](c1ccccc1)c1ccccn1 the results were RGS12 GoLoco inh inactive[14.2 µM].
`CN(C)c1ncc2nc(-c3ccc(Cl)cc3)c(=O)n(Cc3cccs3)c2n1` gave RGS12 GoLoco inh inactive.
`O=C1CC(Nc2ccc(N3CCOCC3)cc2)C(=O)N1c1ccccc1F` (stereo unspecified) gave Tau fibril ThT 14µM, TexasRed fluor inactive, RGS12 GoLoco inh inactive, TRb-SRC2 inh inactive, Tau FP inhib inactive and Tau fluor counter inactive.
Screening CCOc1ccc(C(=O)NCCSc2c(C)[nH]c3ccccc23)cc1OCC returned Tau fibril ThT inconclusive, TexasRed fluor inactive, TRb-SRC2 inh inactive, Tau FP inhib inconclusive and Tau fluor counter 14µM[quencher].
COc1cc(/C=C2\SC(=S)NC2=O)ccc1OS(=O)(=O)c1ccccc1 was read as Tau fibril ThT 15.8µM, TexasRed fluor inactive, RGS12 GoLoco inh inactive, TRb-SRC2 inh inactive, Tau FP inhib inactive and Tau fluor counter inconclusive.
Screening Nc1nc2ncc(=O)[nH]c2c(=O)[nH]1 returned Tau fibril ThT inconclusive, TexasRed fluor inconclusive, RGS12 GoLoco inh inactive, TRb-SRC2 inh inactive, Tau FP inhib inactive and Tau fluor counter inactive.
For Cc1nnc(N/N=C/c2ccc(-c3ccccc3F)o2)n1N the results were Tau fibril ThT 12.6µM, TexasRed fluor inactive, RGS12 GoLoco inh inactive, TRb-SRC2 inh inactive, Tau FP inhib inactive and Tau fluor counter inconclusive.
For CCCCc1nc2c(c3c1C[C@H](C)OC3)CN(C(=O)N[C@@H](C)c1ccccc1)CC2 the results were Tau fibril ThT inactive[11.5 µM], TexasRed fluor inactive[11.2 µM], RGS12 GoLoco inh inactive[14.2 µM], TRb-SRC2 inh inactive[11.2 µM], Tau FP inhib inactive[11.6 µM] and Tau fluor counter inactive[11.6 µM].
For NNC(=O)c1cc(-c2ccccc2)sc1N the results were Tau fibril ThT 7.9µM, TexasRed fluor inactive, RGS12 GoLoco inh inactive, TRb-SRC2 inh inactive, Tau FP inhib inactive and Tau fluor counter inconclusive.
`COc1ccc(S(=O)(=O)n2nc(-c3ccc(Cl)cc3)cc2N)cc1OC` gave Tau fibril ThT inactive, TexasRed fluor inactive, RGS12 GoLoco inh inactive, TRb-SRC2 inh inactive, Tau FP inhib inactive and Tau fluor counter 16µM[quencher].
`COc1cc(/C=C2/SC(=S)NC2=O)ccc1OS(=O)(=O)c1ccc(C)cc1` gave Tau fibril ThT 15.8µM, TexasRed fluor inactive, RGS12 GoLoco inh inactive, TRb-SRC2 inh inactive, Tau FP inhib inactive and Tau fluor counter inconclusive.
Oc1ccc(/C=N/N=C(c2ccccc2)c2ccccc2)c(O)c1O was read as Tau fibril ThT 8.9µM, TexasRed fluor inactive, RGS12 GoLoco inh inactive, TRb-SRC2 inh inactive, Tau FP inhib inconclusive and Tau fluor counter 13µM[quencher].
Screening Nc1ccc2cc3ccccc3cc2c1 returned TexasRed fluor inactive, RGS12 GoLoco inh inactive and TRb-SRC2 inh inactive.
`Cc1nc(Nc2ccc(Cl)c(Cl)c2)sc1C(=O)Nc1ccccc1` gave Tau fibril ThT inconclusive, TexasRed fluor inactive, RGS12 GoLoco inh inactive, TRb-SRC2 inh inactive, Tau FP inhib inactive and Tau fluor counter 11µM[quencher].

From PubChem
